Over roughly 68,000 sequences, “fluorescence intensity (a.u.)” has its median near 9,100; the highest 2% begin near 16,000. The sample as a whole holds a higher share of the highest values than the screen did.

OsWRKY34, sequence (Q0JBA9 entry or part of it): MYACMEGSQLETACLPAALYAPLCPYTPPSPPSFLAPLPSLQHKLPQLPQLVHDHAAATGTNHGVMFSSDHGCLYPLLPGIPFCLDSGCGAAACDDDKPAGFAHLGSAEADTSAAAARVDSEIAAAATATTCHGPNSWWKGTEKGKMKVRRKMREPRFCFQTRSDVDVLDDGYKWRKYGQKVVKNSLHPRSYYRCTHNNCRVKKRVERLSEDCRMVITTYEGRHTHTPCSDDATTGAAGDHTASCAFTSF

This assay addresses OsWRKY34 (Oryza sativa, UniProt Q0JBA9 1-250). Nature of the assay: protein-binding microarray (RPBM); PBS, 2% BSA, 51.3 ng/ul salmon testes DNA, 50 uM zinc acetate, 200 nM TF, 25 C, 1 h; high values mean tight binding. Particulars: protein: recombinant; tags: N-terminal polyhistidine and DsRed monomer fusion (pET32a); label: CyDye5-dUTP incorporated in the synthesized complementary strand; 3' TTTTT single-stranded linker to array surface; dsDNA, one strand shown. The essentials:
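The binding signal is fluorescence intensity per array feature (arbitrary units). Readings came from an Axon 4000B scanner after a washed, 2% BSA-blocked, double-stranded custom Agilent array had been incubated for 1 h at 25 °C with 200 nM protein and 50 µM zinc acetate. The protein was a Ni–NTA-purified transcription factor fused N-terminally to polyhistidine and DsRed, expressed in E. coli BL21-CodonPlus.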
With “GATACCGTTGACTTTTTAGCACATATTTGACCGTTCGTCTCGGAGTCACCTAGTGCAG”, the binding signal is 39400 fluorescence intensity (a.u.).

For the sequence “GGGATGTCTTGGCTTTTTTTTTTTCTTCACCGAGCAATCGCGGAGTCACCTAGTGCAG”, the binding signal is 13400 fluorescence intensity (a.u.).

On to “CTTAGGGTCGGGAAGGGGAGAGGCGGTGGCGGGCGGCTGACGGAGTCACCTAGTGCAG”, for which the binding signal was 13400 fluorescence intensity (a.u.).

As for “AGTACACACCATTTGACATCCTGATTATGTATAGTAATTTCGGAGTCACCTAGTGCAG”, the binding signal is 8350 fluorescence intensity (a.u.).

For “CGTTTGGCCAAGTATATGACGCCCTAACTTATAAGTTGACCGGAGTCACCTAGTGCAG”, the binding signal was 8420 fluorescence intensity (a.u.).

As for “TATTTGGTTTTGTAGGGGTTGGTTTGGGAAAATTGGAAAGCGGAGTCACCTAGTGCAG”, the binding signal is 16400 fluorescence intensity (a.u.).

For the sequence “GGCTTTTGGTTTCTTGGTGGTTGTGGATTTTTTTTTTTTGCGGAGTCACCTAGTGCAG”, the binding signal was 12300 fluorescence intensity (a.u.).

Turning to “TGTTTGCTTATTACTATTTTTTTTGGGGCGGGAAATTAAACGGAGTCACCTAGTGCAG”, the binding signal was 14100 fluorescence intensity (a.u.).

Take “CCTTGTACCTCTGTCCAGATTCATTGTACTAAGATATGTCCGGAGTCACCTAGTGCAG”: the binding signal is 8540 fluorescence intensity (a.u.).

Consider “ACGCCGTTGATTTTTTTAAACATATTTGACCGTTCGTCTTCGGAGTCACCTAGTGCAG”, for which the binding signal was 11400 fluorescence intensity (a.u.).

On to “TTGACACCGTTGACTTTTTAGCACATGTTTGACCGTTCGTCGGAGTCACCTAGTGCAG”, for which the binding signal was 35800 fluorescence intensity (a.u.).

Regarding “AGAAAAGAATCTACAGTACCCACATGGCATACTCTCTTTTCGGAGTCACCTAGTGCAG”, the binding signal was 9950 fluorescence intensity (a.u.).

Regarding “AACCCTCATCTACTTCTGGCCCTCTAAGAGTTCTCCACTACGGAGTCACCTAGTGCAG”, the binding signal is 8400 fluorescence intensity (a.u.).

For “TAGTATTTTTTTCCTTGGTTTTGTTTCTATCTCCTCTGACCGGAGTCACCTAGTGCAG”, the binding signal was 9480 fluorescence intensity (a.u.).

Turning to “TTCAAAATGTTTGATACCGTTGACTTTTTAGCACATTTTGCGGAGTCACCTAGTGCAG”, the binding signal is 29400 fluorescence intensity (a.u.).

Take “TGTGCTTCTTTTTTTAATTTCTCTCTCTGTTTGCTTCTCTCGGAGTCACCTAGTGCAG”: the binding signal was 9720 fluorescence intensity (a.u.).

Turning to “GTCCTTAAATATTTGACGTCGTTGACTTTTTTTAAAATATCGGAGTCACCTAGTGCAG”, the binding signal was 20900 fluorescence intensity (a.u.).

On to “CCTTTGTTCTTGCCGTCTCTTTTTTTTTTTTACAGAAGAACGGAGTCACCTAGTGCAG”, for which the binding signal was 14600 fluorescence intensity (a.u.).

As to “GAGGTAGTGGTTTAGAGGAGGAGGCGGAGAAGAGGAGGGACGGAGTCACCTAGTGCAG”, the binding signal is 9020 fluorescence intensity (a.u.).

As for “TGCGGCTTTGATTTGCGGGGTTCACACACGAGTAATTGCACGGAGTCACCTAGTGCAG”, the binding signal is 10900 fluorescence intensity (a.u.).

For the sequence “TACCTACTTTCTCATCTTAAGCAATCACTTCGACTTTAATCGGAGTCACCTAGTGCAG”, the binding signal is 9820 fluorescence intensity (a.u.).

On to “TGATTGCCTTCTCGATTTTGTTTGTCATTGCGTCTTTGCACGGAGTCACCTAGTGCAG”, for which the binding signal was 8190 fluorescence intensity (a.u.).

Take “TTTTGGTTTTATGAGGCGGTGGATGGATACTTGTTACACTCGGAGTCACCTAGTGCAG”: the binding signal was 10300 fluorescence intensity (a.u.).

“TTTCTGGGATATTCCATCTCATTACAGCACTCATTCTTTACGGAGTCACCTAGTGCAG”: the binding signal is 9350 fluorescence intensity (a.u.).

For the sequence “TGAAGAGGTGAGTGTTTTAGGGTTTTGGTTGGGGTTTTGACGGAGTCACCTAGTGCAG”, the binding signal is 14600 fluorescence intensity (a.u.).

Turning to “ACCCCGTTCAACGCTCGCTTATATATATTCCCCTCTCGCACGGAGTCACCTAGTGCAG”, the binding signal is 8640 fluorescence intensity (a.u.).

Turning to “CTGTAGAGAAATACTACACTACTGTACACTACATTCCTGCCGGAGTCACCTAGTGCAG”, the binding signal is 8350 fluorescence intensity (a.u.).

“TAGTATATACATGGGTGTTTGGGAGAGAGGGGCTAAACTTCGGAGTCACCTAGTGCAG”: the binding signal was 9540 fluorescence intensity (a.u.).

“TTGTACTACTATTTCTTCATGTTACATAATTCTCCTTGTTCGGAGTCACCTAGTGCAG”: the binding signal was 8540 fluorescence intensity (a.u.).

“GGGTGGGATTGGGATTGGGAAATGAATGAAGGGTTAGGATCGGAGTCACCTAGTGCAG”: the binding signal was 16400 fluorescence intensity (a.u.).

As for “ACAGGGCTTGGAATAGGTTGGTGTACAGGGCGGTAGCTTACGGAGTCACCTAGTGCAG”, the binding signal is 8670 fluorescence intensity (a.u.).

As for “GCCGTATTTGTTTTTTTGGGATTTGGGGTTTGGATACTTGCGGAGTCACCTAGTGCAG”, the binding signal was 18700 fluorescence intensity (a.u.).

On to “GATTGAGTGTGCCCGTGTGAGATAGAATCTTTTTGCCCTTCGGAGTCACCTAGTGCAG”, for which the binding signal is 8930 fluorescence intensity (a.u.).

As for “CAAGCCGGGCGGGAGCCGTGGCGGCGGCCGGGCGGGCGGGCGGAGTCACCTAGTGCAG”, the binding signal is 8260 fluorescence intensity (a.u.).

“ACGCTTACAACATGCGCATACACGCACACCCAATCCTATGCGGAGTCACCTAGTGCAG”: the binding signal is 11000 fluorescence intensity (a.u.).

Regarding “ATATTTGACGCCGTTGACTTTTTTAAACATATTTAACTGTCGGAGTCACCTAGTGCAG”, the binding signal was 14600 fluorescence intensity (a.u.).

Turning to “CGGCTTCTCGCTTTCTTGTTTCTCGTGGAGTTGCTTTTTTCGGAGTCACCTAGTGCAG”, the binding signal is 17500 fluorescence intensity (a.u.).

For “CATTCCGGTTGGTGTTTTTCGCTTGATTTGTACTACTATTCGGAGTCACCTAGTGCAG”, the binding signal is 18500 fluorescence intensity (a.u.).

For the sequence “ATTGATATCAAACCGTTTCTTTTGTCATATTCGTCATTTCCGGAGTCACCTAGTGCAG”, the binding signal is 17700 fluorescence intensity (a.u.).

In the case of “TGTGGTGCGTGCCGCGTGCGGGAGGGCAGGGTGAGGTGAGCGGAGTCACCTAGTGCAG”, the binding signal was 8810 fluorescence intensity (a.u.).

As for “ATATGGCATCTCGGTTTCGTCTTAACAGGGTATTGCACTACGGAGTCACCTAGTGCAG”, the binding signal was 9900 fluorescence intensity (a.u.).

On to “TCCCAACCCACCGTTCCATTCTCTCGAGCTCACCCCGTCACGGAGTCACCTAGTGCAG”, for which the binding signal is 10500 fluorescence intensity (a.u.).
